Bioassay records: PubChem BioAssay, National Center for Advancing Translational Sciences (NCATS)
ELG1 genotoxic: inducers of genotoxicity in HEK293T ELG1-luciferase cells | HEK293T ELG1-luciferase reporter, luminescence, 16 h | Potency, µM (highest dose often 46 µM), inactives show top-dose activity change, positive = activation, usual class: activators | actives 1.3% (n = 330,000) | AID 504466; note: % of control where 0% means no effect; nearly all actives have a fitted effect of over 60% in size
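HEK293T cells expressing luciferase-tagged ELG1 were treated with compound or DMSO for 16 hr at 37°C. Luciferase activity was then read after 30 min with ONE-Glo at room temperature; rising signal flags genetic stress.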
NPC1 promoter act: activators of NPC1 promoter | Huh7 NPC1 promoter luciferase reporter, 24 h | Potency, µM (top dose mostly 9.22 µM), without a hit: at the top dose activation, hits mostly activators | actives 2.4% (n = 320,000); note: % of control where 0% means no effect; nearly all actives have a fitted effect of over 60% in size
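Quantitative HTS used a cell-based reporter: Huh7 cells stably bearing the NPC1 promoter upstream of luciferase were treated with compounds for 24 h, and promoter activation was read as luminescence.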
FLuc counter: inhibits or activates purified firefly luciferase, miR-21 counter-screen | P08659 | actives 6.9% (n = 360,000) | Potency, µM (highest dose often 57.5 µM), inactives show at the highest dose activity change, negative = inhibition, actives largely listed as inhibitors | AID 588342 | purified FLuc, Km substrates, luminescence inhibition;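 note: plate controls were vehicle for no effect and reference inhibitor for full effect; nearly all actives have a fitted effect of over 55% in size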
Target sequence (P08659 whole entry, looked up): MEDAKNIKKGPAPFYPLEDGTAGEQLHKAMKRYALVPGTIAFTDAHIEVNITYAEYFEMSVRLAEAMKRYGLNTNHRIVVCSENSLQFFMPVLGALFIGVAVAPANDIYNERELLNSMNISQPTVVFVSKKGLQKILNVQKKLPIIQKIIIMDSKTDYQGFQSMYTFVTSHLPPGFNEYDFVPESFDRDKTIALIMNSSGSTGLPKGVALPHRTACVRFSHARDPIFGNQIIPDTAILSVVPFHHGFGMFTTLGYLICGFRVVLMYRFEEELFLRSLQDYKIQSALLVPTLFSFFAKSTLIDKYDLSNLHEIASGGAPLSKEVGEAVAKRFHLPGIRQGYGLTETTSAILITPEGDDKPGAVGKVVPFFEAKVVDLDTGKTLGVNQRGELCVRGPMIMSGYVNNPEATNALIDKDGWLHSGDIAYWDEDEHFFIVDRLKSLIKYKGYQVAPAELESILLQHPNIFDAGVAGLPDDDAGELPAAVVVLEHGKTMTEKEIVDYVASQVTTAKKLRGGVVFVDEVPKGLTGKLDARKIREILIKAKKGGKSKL
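Purified P. pyralis luciferase (10nM final) with 10uM D-luciferin and 10uM ATP (Km levels) in 50mM Tris acetate pH 7.5, 10mM Mg acetate, 0.01% Tween-20, 0.05% BSA; qHTS 6-point titration, ~60 µM downward; luminescence read.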
SMN2 splice up: enhancers of SMN2 splice variant expression; HEK293 SMN2-luciferase splicing reporter, luminescence, 30-36 h; Potency, µM (highest dose often 46.1 µM), without a hit: top-dose activity change, positive = activation, actives largely listed as activators; actives 2.8% (n = 210,000); AID 1458; note: % of control where 0% means no effect; nearly all actives have a fitted effect of over 55% in size
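qHTS luciferase splicing reporter: luminescence rises when SMN2 exon 7 is included in transfected HEK293 cells. Compound exposure lasted 30-36 h at 37C, with 4.5 mM final sodium butyrate as control, followed by a ONE-Glo read.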
Rab9 promoter act: Rab9 promoter activation; Huh7 Rab9 promoter-luciferase reporter, luminescence, 24 h; Potency, µM (series often up to 9.22 µM), for the others: at the highest dose activation, negative = inhibition, usual class: activators; actives 2.8% (n = 320,000); note: % of control where 0% means no effect; nearly all actives have a fitted effect of over 60% in size
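Measured in stably transfected Huh7 cells bearing a Rab9 promoter–luciferase construct: 24 h compound treatment at 37 °C, followed by luminescence detection.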
ELG1 DNA repair: blocks ELG1-dependent DNA repair in HEK293T cells; Potency, µM (highest dose often 46.1 µM), for inactives: at the top dose activity change, negative = inhibition, actives largely listed as inhibitors; AID 504467; HEK293T ELG1-luciferase reporter, luminescence, 16 h; DNA damage induced by 5-fluorouridine; actives 2.3% (n = 330,000); note: % is set by controls: 0 for no effect and ±100 for the full control effect; nearly all actives have a fitted effect of over 55% in size
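HEK293T cells expressing luciferase-tagged ELG1 (2,000/well) received 5-Fluorouridine plus compound or DMSO for 16 hr at 37 °C. Luciferase was read by ONE-Glo luminescence after 30 min at room temperature.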
An asterisk follows results filed as active; u = inconclusive; x = no result shown; [ ] = another dose, or the depositor's remark. Only some compounds are listed: those with a hit (about 9.2% of all), similar ones and a draw of the others. Calls come from the whole dose curve; as a rule, active = well fitted curve in the direction sought with a large enough effect; inconclusive = small, poorly fitted or top-dose-only effect, or another doubt; inactive = no such curve, though single readings can be large; an effect the other way counts as inactive or inconclusive. Potency is the fitted concentration of half-maximal effect.

SMILES	ELG1 genotoxic	NPC1 promoter act	FLuc counter	SMN2 splice up	Rab9 promoter act	ELG1 DNA repair
COc1cc(C/C=C/c2ccccc2)c(OC)cc1O	x	x	x	3%	x	x
O=C(COc1ccccc1O)Nc1ccccc1Cl	u	4µM*	21µM*	3%	u	u
COc1ccc(C2C(C#N)=C(N)Oc3cc(C)[nH]c(=O)c32)cc1OC (centres undefined)	-3%	-2%	0%	x	-2%	6%
O=C(N/N=C/c1cccs1)c1ccc2ccccc2c1	16%	1%	11µM*	x	u	u
Cc1ccc(C(=O)Nc2cccc([N+](=O)[O-])c2)cc1S(=O)(=O)Nc1ccc(NC(=O)c2ccccc2)cc1	-7%	-1%	0%	u	-8%	5.2µM*
O=C(O)c1ccc(/C=C2\COc3ccccc3C2=O)cc1	-5%	-3%	19µM*	x	-8%	u
CC(C)N1C(=O)S/C(=C\c2ccc(-c3ccc(Cl)c(C(=O)O)c3)o2)C1=O	1.2µM*	0.5µM*	3µM*	x	0.4µM*	u
Cc1cc(C=C2C(=O)CCCC2=O)c(C)n1-c1ccccc1	2%	1%	17µM*	4%	0%	23%
COc1ccc(C2C(C(C)=O)=C(O)C(=O)N2c2nccs2)c(OC)c1 (centres undefined)	1%	-8%	5%	-7%	-2%	4%
COc1ccc(C(C)=O)cc1COc1nc(C)nc2ccccc12	1%	-1%	-2%	8%	-2%	15%
Cc1ccc(NC(=O)N2CCc3ccccc3C2)cc1	8.2µM*	2.8µM*	12µM*	11µM*	3.5µM*	u
O=C(COc1ccccc1)Nc1nccs1	u	1µM*	11µM*	5µM*	3.5µM*	u
Cc1nc(SCC(=O)N2CCc3ccccc32)n[nH]1	u	14%	u	9%	21%	u
CCN(CC)C(=S)SCC(=O)c1c(C)[nH]c2ccccc12	2%	0%	u	u	3%	-6%
O=C(OCC(=O)c1cccc2ccccc12)c1ccc(CO)cc1	17%	u	12µM*	x	22%	u
C#CCN1C(=O)S/C(=C/c2cc(C)n(CC)c2C)C1=O	u	2.8µM*	2.1µM*	x	1.6µM*	u
O=C(c1cc(-c2cccc(Cl)c2)nc2ccccc12)N1CCCC1	-6%	-4%	17µM*	x	4%	-3%
Cc1cccc(C(=O)n2c(=S)nc3ccccn32)c1	u	0.56µM*	0.48µM*	4.5µM*	0.45µM*	u
CC(=O)Nc1ccc(S(=O)(=O)N2CCN=C2SCc2ccc(F)cc2)cc1	-3%	-1%	-4%	x	-13%	2.9µM*
CCOC(=O)c1sc(NC(=O)Nc2ccccc2)cc1C	u	1.3µM*	0.48µM*	3.2µM*	0.71µM*	u
Cc1ccc(NC(=O)C(CC(C)C)NS(=O)(=O)c2ccc3c(c2)oc(=O)n3C)c(C)c1 (centres undefined)	x	x	-2%	6%	x	x
Cc1ccnc(NC(=O)c2ccc(Cl)s2)c1	u	3.2µM*	7.6µM*	x	1.6µM*	u
CSc1nc2ccc(Nc3nc(N4CCOCC4)nc(N4CCOCC4)n3)cc2s1	-19%	-5%	1%	-4%	-3%	5.2µM*
CCOC(=O)C1(CCc2ccccc2)CCN(C(=O)c2cc(C)nc(C)n2)CC1	10%	-2%	u	x	-1%	u
Cc1c(NC(=O)c2ccc3c(c2)OCO3)cccc1-c1nc2ncccc2o1	3%	-2%	u	-26%	-1%	u
SMILES	ELG1 genotoxic	NPC1 promoter act	FLuc counter	SMN2 splice up	Rab9 promoter act	ELG1 DNA repair
CC1CC(C)CN(S(=O)(=O)c2ccc3c(c2)CCN3C(=O)C2CC2)C1 (centres undefined)	-7%	0%	0%	x	-2%	-24%
Cc1ccc(NC(=O)CSc2nccn2Cc2ccccc2)cc1C	3%	18%	u	x	u	u
CC1CCN(c2oc(-c3cccs3)nc2S(=O)(=O)c2ccc(Cl)cc2)CC1	x	x	-2%	-2%	x	x
CC(=O)CCc1ccc(OCCCOc2cccc3cccnc23)cc1	3%	5%	21µM*	x	0%	-15%
CCc1ccccc1Nc1cc(C(=O)NCCc2ccccc2)c2ccccc2n1	x	x	0%	13%	x	x
Cc1ccc(C(=O)c2coc3ccc(O)c(Cl)c23)cc1	u	16%	19µM*	-1%	-2%	u
Cc1nnc(NC(=O)CSc2nnc(CC(=O)Nc3ccccc3Cl)n2C)s1	3%	8%	-1%	x	3%	u
COc1ccccc1C(=O)N/C(=C\c1cn(C)c2ccccc12)C(=O)NCCCn1ccnc1	-4%	22%	-11%	x	-1%	7%
O=C(N/N=C/c1ccc([N+](=O)[O-])cc1)c1cc2ccccc2o1	16%	-5%	-1%	x	-5%	u
CCCC#Cc1ccc2c(c1)COc1c3ccccc3nn1-2	u	0.89µM*	1.5µM*	x	0.56µM*	u
CNC(=O)c1c(NC(=O)c2ccc(S(=O)(=O)N3CCCCC3)cc2)sc2c1CCC2	x	x	-3%	x	x	x
Cc1cccc(NC(=O)CCCn2c(=S)[nH]c3ccccc3c2=O)c1	0%	-5%	-4%	-20%	-12%	-15%
CCNC(=S)Nc1ccc(N2CCCCC2)cc1	15%	26%	-14%	18µM*	25%	0%
O=C(CSCc1ccccc1)N1CCN(c2ccccc2)CC1	u	u	24µM*	13µM*	u	u
Cc1cccc(N/N=C/c2ccc(C)s2)c1	u	u	12µM*	x	u	u
CCc1ccc(C(=O)NNC(=O)c2ccc3c(=O)n4c(nc3c2)CCC4)cc1	-1%	-2%	-19%	x	-1%	11%
O=C(CCl)Nc1cccc(Oc2ccccc2)c1	-1%	-27%	17µM*	-29%	-3%	-19%
Cc1cn(S(=O)(=O)c2ccc(Br)c3ccccc23)cn1	-1%	-3%	1%	-4%	-2%	28%
O=C(Cn1nc(C(F)(F)F)c2c1CCCC2)Nc1cccc(Cl)c1	x	x	-17%	x	x	x
C[C@H]1CCC(=O)N([C@H](COc2ccccc2)Cc2ccccc2)CC1	-3%	-2%	0%	x	1%	u
O=C(/C=C/NNC(=O)c1ccccc1)c1ccccc1	u	5%	u	1%	-1%	u
